Laboratory results reported in PubChem BioAssay (NCATS).
“And” between values parts separate entries of the source, which are not always exact repeats. Equal entries are not always repeated. Records with an inconclusive call do not appear. Entries that show only a call come without a potency. A number with no mark means an inactive call. The source made the active and inactive calls. Calls come from the whole dose curve; as a rule, active = well fitted inhibition curve with a large enough effect; inconclusive = small, poorly fitted or top-dose-only effect; inactive = flat fitted curve, though single readings scatter. Where a SMILES comes first, the peptide text is derived from it. The star is where a group is joined. AFC = O=c1cc(C(F)(F)F)c2ccc(N*)cc2o1

What was measured:
Experiment in all cases: Cytotoxic Profiling of Annotated Libraries Using Quantitative High-Throughput Screening (AID 1296008); note: nearly all actives have a fitted effect of over 60% in size
Details in all cases: Five cell lines viability, CellTiter-Glo ATP luminescence, 48-72 h; max response: stronger effect = lower value
CRL-7250 = normal cell line; tested on: CRL-7250
How it was run: (§1)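 Compounds were pin-transferred onto cells and incubated 48 or 72 hr at 37 degree Celsius, 95% humidity. CellTiter-Glo was added, plates sat 10 min at room temperature, then ATP-coupled luminescence was imaged as the viability read-out.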

HEK293 = tested on: HEK293
How it was run: as §1

HaCat = tested on: HaCat
How it was run: as §1
Potency is the fitted concentration of half-maximal effect.

| Compound | max response (CRL-7250) | outcome (HEK293) | max response (HaCat) | outcome (HaCat) | outcome (CRL-7250) | Potency (HEK293) |
| --- | --- | --- | --- | --- | --- | --- |
| CC1=C(C)C(=O)OC(C(C)(O)C2CCC3C4CC=C5CC(OC6OC(COC7OC(CO)C(O)C(O)C7O)C(O)C(O)C6O)CC(O)C5(C)C4CCC32C)C1 (configuration not stated) | -12.7% | inactive | -5.11% | – | – | – |
| C/C=C/C1=CC2=C(CO1)C(=O)[C@](C)(O)[C@H](OC(=O)c1c(O)cc(OC)c(O)c1C)C2 | 2.48% | inactive | – | inactive | – | – |
| CC(C)(O)/C=C1/C(=O)C(C)(C)C(=O)C(C)(C)C1(O)O[C@@H]1O[C@H](COC(=O)c2cc(O)c(O)c(O)c2)[C@@H](O)[C@H](O)[C@H]1O (some centres not stated) | -11.2% | inactive | – | inactive | – | – |
| CC(=O)O[C@H](C[C@@H](C)[C@H]1C(=O)[C@H](O)[C@@]2(C)[C@@H]3CCC4C(C)(C)[C@@H](O[C@@H]5OC[C@H](O)[C@H](O)[C@H]5O)CC[C@@]45C[C@@]35CC[C@]12C)[C@@H]1OC1(C)C (some centres not stated) | 0.817% | inactive | 2.98% | – | – | – |
| c1ccc(Nc2nc3c(s2)CCCc2[nH]ncc2-3)nc1 | -6.19% | inactive | – | inactive | – | – |
| COC(=O)[C@@]1(O)C=CC[C@@H]2[C@@]3(C)C[C@@H](c4ccoc4)OC(=O)[C@H]3CC[C@]21C | – | inactive | – | inactive | inactive | – |
| C=C1CC23CCC4[C@@](C)(CCC[C@@]4(C)C(=O)O)C2CCC1C3 (some centres not stated) | -2.77% | inactive | -11.3% | – | – | – |
| C[C@@H]1O[C@@H](O[C@H]2[C@H](OC(=O)C34CCC(C)(C)CC3C3=CCC5C6(C)CC(O)C(O[C@@H]7O[C@H](CO)[C@@H](O)[C@H](O)[C@H]7O)C(C)(C(=O)O)C6CCC5(C)C3(CO)CC4)O[C@H](C)[C@H](O)[C@@H]2O)[C@H](O)[C@H](O)[C@H]1O[C@@H]1OC[C@@H](O)[C@H](O)[C@H]1O (some centres not stated) | -4.64% | inactive | 3.66% | – | – | – |
| CCOc1ccc(C(Nc2ccccn2)c2ccc3ccc(C)nc3c2O)cc1C (configuration not stated) | – | inactive | – | inactive | inactive | – |
| COc1cc(C[C@H]2COC(=O)[C@@H]2Cc2ccc(O)c(OC)c2)ccc1O | – | inactive | – | inactive | inactive | – |
| CNc1nc(Nc2cnn([C@H]3CCN(C4COC4)C[C@@H]3F)c2Cl)ncc1C(F)(F)F | -6.85% and -3.81% | – | – | inactive | – | 23.1 µM (active) and 9.33 µM (active) |
| CC1(C)CC[C@]2(C(=O)O)CC[C@]3(C)C(=CCC4[C@@]5(C)C[C@@H](O)[C@H](O)C(C)(C)C5CC[C@]43C)[C@@H]2[C@@H]1O (some centres not stated) | -1.48% | inactive | -22.1% | – | – | – |
| C[C@@H]1O[C@@H](O[C@@H]2[C@@H](O)[C@H](O[C@@H]3[C@@H](O)[C@@H](O)[C@H](O[C@H]4[C@H](OC(=O)[C@]56CCC(C)(C)C[C@H]5C5=CCC7[C@@]8(C)C[C@H](O)[C@H](O[C@@H]9O[C@@H](C)[C@H](O)[C@@H](O)[C@H]9O)[C@@](C)(CO)C8CC[C@@]7(C)[C@]5(C)C[C@H]6O)O[C@H](C)[C@H](O)[C@@H]4O)O[C@H]3C)OC[C@H]2O)[C@H](O)[C@H](O)[C@H]1O (some centres not stated) | 4.2% | inactive | – | inactive | – | – |
| CCn1nnnc1NCc1ccc(C(C)C)cc1 | – | inactive | – | inactive | inactive | – |
| CC(=O)O[C@@H]1[C@@H](OC(=O)/C=C/c2ccccc2)[C@H](C)O[C@@H](O[C@H]2[C@@H]3C=CO[C@@H](O[C@@H]4O[C@H](CO)[C@@H](O)[C@H](O)[C@H]4O)[C@@H]3[C@@]3(CO)O[C@@H]23)[C@@H]1OC(C)=O | -9.67% | inactive | -6.34% | – | – | – |
| O=C(/C=C/c1ccc(O)cc1)OCC1=CC2OC(=O)C3=CO[C@@H](O[C@@H]4O[C@H](CO)[C@@H](O)[C@H](O)[C@H]4O)[C@H]1[C@@H]32 (some centres not stated) | -2.07% | inactive | – | inactive | – | – |
| CC/C=C\C[C@H]1C(=O)C=C[C@@H]1CCCCCCCC(=O)O | 4.76% | inactive | – | inactive | – | – |
| C=CCc1ccc(O[C@@H]2O[C@H](CO)[C@@H](O)[C@H](O)[C@H]2O)c(OC)c1 | -5.9% | inactive | – | inactive | – | – |
| CC(=O)N[C@@H](CC(C)C)C(=O)N[C@@H](CCC(=O)O)C(=O)N[C@@H](CCC(=O)O)C(=O)N[C@@H](CC(=O)O)C(=O)Nc1ccc2c(C(F)(F)F)cc(=O)oc2c1 (Ac-LEED-{AFC}) | -4.37% | inactive | -31% | – | – | – |
| CC(C#N)C(C)O[C@@H]1O[C@H](CO)[C@@H](O)[C@H](O)[C@H]1O (some centres not stated) | – | inactive | – | inactive | inactive | – |
| CC1=CC(=O)C2C(C)(C)CCCC2(C)C12CCC1(COC(=O)C1)O2 (configuration not stated) | -1.45% | inactive | – | inactive | – | – |
| OCC1OC(Oc2cc(O)c3c(c2)OC(c2ccc(O)cc2)C(O)C3)C(O)C1O (configuration not stated) | -1.28% | inactive | -8.75% | – | – | – |
| COC1CC(=O)CCC(C)OC(=O)CC1O (configuration not stated) | -4.48% | inactive | 1.84% | – | – | – |
| CC(C)(C)NCc1cc(Nc2ccnc3cc(Cl)ccc23)c2c(c1O)CCCC2 | 1.77% | inactive | -6.14% | – | – | – |
